Reference: ChEMBL document CHEMBL1157539, “Thousands of chemical starting points for antimalarial lead identification” (Nature, 2010)
Values joined by “and” are separate entries in the source; they are usually repeats but may differ in a detail not shown here. Identical values can stand only once. The full ranking holds about 13,000 compounds; the median of “IFI” is about 4, and the highest 2% start at about 17. This is one part of a sample in which the highest values are shown more often than they occur.

Assay: GSK_TCMDC: Inhibition Frequency Index (IFI). The number of non-kinase HTS assays where a compound showed > 50 % inhibition, expressed as a percentage of the number of such assays in which the compound was tested
Type: functional

SMILES	IFI
Cc1ccccc1Nc1nc(Nc2ccccc2)c2ccccc2n1	3.65%
Cc1noc(C)c1-c1cccc(CNCc2ccc(-c3ccc(-c4nc5cc(F)ccc5[nH]4)cc3)cc2)c1	8.91%
C=CCOC(=O)N1CCC(CNCc2cccc(-c3ccc(-c4nc5ccccc5[nH]4)s3)c2)C1 (stereo unspecified)	6.73%
CCN(CC)CCCNC(=O)/C(=C/C=C/c1cc2cc(Cl)c(Cl)cc2[nH]1)OC	8.46%
CS(=O)(=O)c1ccc2c(c1)CCN(CCC1CCC(NC(=O)C(=Cc3ccc(Cl)cc3Cl)c3ccc(-c4ccccc4)cc3)CC1)CC2 (stereo unspecified)	5.48%
COc1ccc(CNCc2ccc(-c3ccc(-c4nc5cccc(C)c5[nH]4)cc3)cc2)cc1	13.1%
c1ccc(CCNc2ncnc3c2[nH]c2ccccc23)cc1	23.9%
CCN(CC)CCOc1ccc(N(Cc2ccc(C(C)(C)C)cc2)C(=O)c2ccc(Cc3ccccc3)cc2)cc1OC	5.84%
N#Cc1cccc(Nc2nccc(NCC(O)c3cccc(C(F)(F)F)c3)n2)c1 (stereo unspecified)	10.4%
Cc1ccc(NC(=N)Nc2ncccc2OCc2c(F)cccc2Cl)cc1	22%
COc1cc(C)cc(CN2CCC(Cc3ccccc3)CC2)c1O	0.84%
CC(C)(C)c1ccc(NC(=O)c2ccc(CN3CCCN(Cc4cccc(Cl)c4)CC3)cc2)cc1	17.2%
CCCCNS(=O)(=O)c1ccc(NC(=O)c2cc([N+](=O)[O-])ccc2Cl)cc1	5.17%
COC(=O)c1ccc2nc(-c3cc(-c4cccc(-c5ccccc5)c4)cnc3N)[nH]c2c1	2.94%
Cc1cc(OCCCn2ccnc2)ccc1-c1csc(/N=C(\N)NCc2ccccc2)n1	5%
CC(C)(CNCc1cccc(Oc2cccc(C(F)(F)F)c2)c1)c1nc(-c2ccnc(N)n2)c(-c2ccc(Cl)c(O)c2)[nH]1	4.35%
CCOc1ccccc1N1CCN(CCCNC(=O)/C(=C/C=C/c2cc3cc(Cl)c(Cl)cc3[nH]2)OC)CC1	10.8%
Cc1cc(N[C@@H](Cc2ccccc2)C(=O)NCCCOC(C)C)nc(NCCc2ccc(F)cc2)n1	2.44%
Cc1cc([N+](=O)[O-])ccc1NC(=O)Nc1cccc(C(F)(F)F)c1	7.89%
CC(C)N1CCN(C(CN2CCN(CCCOc3cccc(-c4ccccc4)c3)CC2)c2ccc(F)cc2)CC1 (stereo unspecified)	16%
O=C(Nc1ccc(-c2cccc(-c3nc4cc(C(F)(F)F)ccc4[nH]3)c2)cc1)Nc1ccc(F)c(F)c1F	5.83%
CC(C)Oc1ccc(CCCON2C(=N)N=C(N)NC2(C)C)cc1	5.63%
Nc1cc(/C=C/c2ccc([N+](=O)[O-])o2)nc2ccccc12	16.7%

SMILES	IFI
CCN(CC)CCNC(=O)c1ccc(NC(=O)c2oc3c(Cl)cccc3c2C)cc1	4.76%
Cc1ccccc1CN1CCCN(Cc2ccc(C(=O)Nc3ccc(C(C)(C)C)cc3)cc2)CC1	18.4%
N#CCOc1c(C2CCN(CCCCNC(=O)c3ccc(-c4ccc(C(F)(F)F)cc4)cc3)CC2)ccc2c1CCCC2	7.08%
O=C(NCCc1ccccc1)[C@H](Cc1ccccc1)Nc1ccnc(NCC2CCCCC2)n1	20.4%
CN(C)CCNc1ncnc2c1[nH]c1ccc(Cl)cc12	0%
CCCCNC(=N)Nc1ccc(OCCCOc2ccc(NC(=N)NCCCC)cc2)cc1	2.99%
CCCNCc1ccc(-c2ccc(CN(CCOC)C(=O)CCC(=O)c3ccc(OC)c(F)c3)cc2)nc1	0.7%
COc1ccc(C=NN=c2cc(C)[nH]c3ccc(C)cc23)c2ccccc12	7.09%
COc1ccc(-c2nc3cccnc3n2CC(=O)Nc2c(C)cc(C)cc2C)c(OC)c1	5.56%
CCCCCCCN1CC[C@@H](CCCc2ccnc3ccc(OCCCCNC(N)=O)cc23)[C@@H](CC)C1	8.76%
CC(Cc1ccc(CN2CCN(Cc3ccccc3)CC2)cc1)NCC(O)c1cccc(C(F)(F)F)c1 (stereo unspecified)	9.15%
COc1cccc2c(NN=Cc3cccc(F)c3)ccnc12	2.99%
CON=Cc1sc(CNCCCN=c2cc(O)c3ccccc3[nH]2)c(C)c1Br	6.52%
CC(CCON1C(N)=NC(N)=NC1(C)C)c1ccc(Cl)c(Cl)c1 (stereo unspecified)	7.09%
Cc1[nH]c(C)c(-c2ccc(OCc3cc(C(F)(F)F)cc(C(F)(F)F)c3)nc2)c(=O)c1Br	5.36%
CCCN1CCN(c2cc(S(=O)(=O)Nc3ccc(C(=O)NCc4cccc(C(F)(F)F)c4)cc3)ccc2OC)CC1	24.1%
Nc1ccc(-c2ccc(NC(=O)Nc3cc(C(F)(F)F)ccc3F)cc2)cn1	1.32%
O=C(NC1CCC(N2CCN(c3cccc(C(F)(F)F)c3)CC2)CC1)c1cc2ccccc2[nH]1 (stereo unspecified)	17.6%
Cc1cc(N(C)C)nc(Nc2ccc(NS(=O)(=O)c3ccccc3)cc2)n1	9.62%
O=C(Nc1cccc(C(F)(F)F)c1)Nc1ccc(F)c([N+](=O)[O-])c1	15.8%
Cc1cc(Nc2ccncc2)n2nc(C)c(-c3ccc(Cl)cc3)c2n1	1.69%
Cc1ccc(NC(=O)Nc2ccc(Cl)c(C(F)(F)F)c2)cc1-c1ccc(C(=O)Nc2ccncc2)cc1	18.3%
Cc1ccccc1CCNC(=O)c1cnc(N2CCN(c3ccncc3)CC2)c(Cl)c1	20.8%

SMILES	IFI
C=CCNS(=O)(=O)c1ccc(NC(=O)C(C)Oc2ccc([N+](=O)[O-])cc2)cc1 (stereo unspecified)	14.8%
Oc1c(C(Nc2ccccn2)c2ccco2)cc(Cl)c2cccnc12 (stereo unspecified)	22.6%
CC(N)(Cc1ccc(O)cc1)c1nnn[nH]1 (stereo unspecified)	0%
Cc1nn(-c2cccc(C(F)(F)F)c2)c2sc(C(=O)NC3CCN(C(C)C)CC3)cc12	10%
C#Cc1cccc(NC(=O)[C@H](CC2CCCCC2)Nc2ccc(C#N)c3ccccc23)c1	3.77%
CCOc1ccc(C(Cc2ccccc2)NC(=O)c2cccnc2)cc1OCC (stereo unspecified)	0.83%
CCOc1ccc2nc3cc([N+](=O)[O-])ccc3c(N)c2c1	6.34%
CCC(C)c1ccc(NC(=O)c2ccc(S(=O)(=O)Nc3ccc(OC)c(N4CCN(CC5CC5)CC4)c3)cc2)cc1 (stereo unspecified)	13.6%
Cn1ncc2ccc(Nc3nccc(-c4ccc5c(c4)c(N)nn5C)n3)cc21	17.8%
CN1CCN(CC(=O)Nc2cccc(-c3cccc(-c4nc5ccccc5[nH]4)c3)c2)CC1	1.8%
CCN(CC)CCOc1ccc(C(O)(C#CC(O)(c2ccccc2)c2ccc(OCCN(CC)CC)cc2)c2ccccc2)cc1 (stereo unspecified)	6.52%
O=C(Nc1cccc(-c2cccc(-c3ccc(F)cc3)n2)c1)c1ccc([N+](=O)[O-])o1	19.1%
CC(C)(C)c1ccc(C(=O)Nc2cccc(Nc3c(C(=O)NCc4cccc(C(F)(F)F)c4)cnc4c(O)cccc34)c2)cc1	3.68%
c1ccc2c(CNCCCN3CCN(CCCNCc4c5ccccc5cc5ccccc45)CC3)c3ccccc3cc2c1	15.3%
Cc1cc(OCCCNc2nc(NCCc3ccc(O)cc3)nc(N3CCNCC3)n2)c(Cl)c(C)c1Cl	18.5%
Cc1cc2nc(-c3ccc(/C=C/C(=O)NC4CCN(Cc5ccccc5)CC4)cc3)[nH]c2cc1C	3.76%
CC1(C)NC(=N)NC(=N)N1OCC=Cc1ccccc1	3.57%
CC(C)(C(=O)Nc1ccc(N2CCC3(CCCN(CC4CC4)C3)CC2)c(Cl)c1)c1cccc(C(F)(F)F)c1	6.67%
CCCCCCOc1ccc2ccccc2c1CNCCCCCCNCc1c(OCCCCCC)ccc2ccccc12	22.8%
Cc1cc(=O)c(-c2ccc(Oc3cccc(C(F)(F)F)c3)cc2)c(C)[nH]1	2.56% and 2.24%
COc1ccc(Cn2c(Nc3cccc(C(F)(F)F)c3)nc3cc(C(=O)NCCCN(C)C)ccc32)cc1Cl	2.14%
COc1cccc(NC(=O)Nc2ccc(C)c(-c3ccc(C(=O)Nc4ccncc4)cc3)c2)c1	26.8%
COc1cc(NCCCCCNc2cc(Cl)nc3ccccc23)nc2ccccc12	15.8%

SMILES	IFI
CCCCOC(=O)c1ccc(NC(=O)Nc2ccc(Cn3ncc(N4CCCNCC4)c(Cl)c3=O)cc2)cc1	5.97%
COc1ccc(CCNCCCCCCNCCc2ccccc2Cl)cc1OC	2.88%
CCC(C)c1ccc(NC(=O)C(C)c2ccc([N+](=O)[O-])cc2)cc1 (stereo unspecified)	23.7%
CC1(C)NC(N)=NC(=N)N1OCCOc1cccc(C(F)(F)F)c1	3.7%
Cc1[nH]c(C)c(-c2ccc(OCCSc3ccncc3)cc2)c(=O)c1Br	3.7%
CN(C)c1cccc2c(S(=O)(=O)Nc3cccc(CCN4CCC(N5CCCCC5)CC4)c3)cccc12	18%
Cc1cccc(CNc2nc(C)cc(N[C@@H](CC(C)C)C(=O)NCc3cccc(F)c3)n2)c1	9.52%
O=C(NC1CC1)c1cnc(N2CCC(Cc3ccccc3)CC2)c(Cl)c1	9.52%
O=C(Nc1ccccc1)Nc1cccc(-c2cccc(-c3nc4cc(F)ccc4[nH]3)c2)c1	3%
Cc1cc(N[C@@H](Cc2ccccc2)C(=O)NCc2cccc(F)c2)nc(NCc2ccccc2C)n1	4.88%
Cc1cccc(C(O)CNc2ccnc(Nc3cccc(-c4csc(C)n4)c3)n2)c1 (stereo unspecified)	13.6%
CC1(C)N=C(N)N=C(N)C1c1ccc(Cl)c(Cl)c1 (stereo unspecified)	1.43%
FC(F)(F)COc1ccc2ccccc2c1CNCCCCCCNCc1c(OCC(F)(F)F)ccc2ccccc12	14.9%
COc1ccc(S(=O)(=O)Nc2ccc(C(=O)NCc3ccccc3C(F)(F)F)cc2)cc1N1CCN(CC2CC2)CC1	19.4%
COc1ccc2nc(NC(N)=NC(=O)Nc3ccccc3)nc(C)c2c1	0.81%
CCCCc1cc(O)c2c(c1)OC(C)(C)C=C2C1=CCN(Cc2ccccc2)CC1	1.43%
O=c1c(NCCCN(Cc2ccc(F)cc2)c2ccccn2)c(NCc2ccncc2)c1=O	0.7%
Cc1ccc(F)c(OCC2CCN(c3ncc(C(=O)NC4CC4)cc3Cl)CC2)c1	17.3%
Oc1ccc(CCNc2nc(NCCCOc3cccc(CN4CCCCC4)c3Cl)nc(N3CCNCC3)n2)cc1	4.69%
O=C(Nc1ccc(Cl)c(C(F)(F)F)c1)NC1CCN(CCCCCNC(=O)C2CC2c2ccc(Cl)c(Cl)c2)CC1 (stereo unspecified)	17.1%
O=C(/C=C/c1ccc(Cl)c(Cl)c1)NCCCCCN1CCC(CCNC(=O)/C=C/c2ccc(Cl)c(Cl)c2)CC1	11.2%
COc1ccc(COc2cc(NCCCN)nc3ccccc23)cc1	0%
